# Data from PubChem BioAssay.
# “And” between values parts separate entries of the source, which are not always exact repeats. Equal entries are not always repeated. Records with an inconclusive call do not appear. A structure can be active in one record and inactive in another. The source made the active and inactive calls.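 How the source made its calls, unless noted: active means normalized viability below 100% at a tested concentration; inactive means the rest.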
# How the values were obtained:
# [1] = viability loss in pontine glioma line – cell-based, SU-DIPG-XVII, MIPE5.0, CellTiter-Glo, qHTS, dose response (AID 1347060; cut-off not given, nearly all actives have AC50 up to about 26 µM;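 on AC50: cells exposed to compound for 48 hours before viability readout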); settings: CellTiter-Glo ATP luminescence
# [2] = viability loss in pontine glioma line – cell-based, SU-DIPG-XXV, MIPE5.0, CellTiter-Glo, qHTS, dose response (AID 1347065; cut-off not given, nearly all actives have AC50 up to about 26 µM;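 further: cells exposed to compound for 48 hours before ATP readout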); settings: CellTiter-Glo ATP luminescence
# [3] = JHH-DIPG-1 glioma cell viability, MIPE5.0 library, CellTiter-Glo luminescence, qHTS (AID 1347067; cut-off not given, nearly all actives have AC50 up to about 26 µM;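 further: cells exposed to compound for 48 hours before readout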); settings: JHH-DIPG-1 glioma viability, CellTiter-Glo ATP luminescence
# [4] = growth inhibition of DIPG cells – cell-based, MIPE5.0 library, qHTS (AID 1347068; cut-off not given, nearly all actives have IC50 up to about 30 µM;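 on IC50: cells exposed to compound for 48 hours before viability readout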); settings: SU-DIPG-XXV viability
# [5] = viability loss with induced miR-34 in A549 – imaging, A549 dox-inducible miR-34, nuclei and caspase counts, primary screen (AID 1347080;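 active means compounds whose cell count with miR-34 switched on is under 0.7 times the count with it off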); settings: A549 miR-34 inducible, Hoechst nuclei count, 48 h
# [6] = compounds altering HSF1 focus formation in cells – imaging, Selleck Cancer Library (AID 1347162; in the data active means plate-normalised HSF1 focus index below about 0.46); settings: human cells, HSF1 nuclear foci imaging, at 10 µM; SSMD: measured here: HSF1 foci SSMD mean; cell count: measured here: cell number; plate-normalised HSF1 focus index: stronger effect = lower value
# [7] = MELAS cybrid and Rieske KO viability enhancers – cell-based, MELAS cybrids, Rieske KO mouse fibroblasts, CellTiter-Glo, primary screen (AID 1508586;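 active means mean z-score across replicates of 1.96 or higher in either the MELAS or the Rieske mutant cell line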;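 further: z relative to plate mean and SD of compound and empty wells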); settings: low glucose
# [8] = drug combination growth inhibition, ovarian cancer – cell-based, oncology-focused library, rucaparib conditional, profiling panel (AID 1508598); settings: patient-derived ovarian cancer cells, CellTiter-Glo viability, 144 h, stronger effect = lower value
# [9] = liver-stage malaria parasite load reduction – cell-based, known kinase inhibitor set, luminescence, hepatoma host viability (AID 624392; call rule not given here;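 further: infected cells incubated roughly two days before readout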); settings: Plasmodium liver stage in hepatoma cells, luciferase luminescence, concentration not given here; liver cell % of control: measured here: host liver cell viability; parasite % of control: stronger effect = lower value
# [10] = stronger effect = lower value, cell number ratio, induced over uninduced
# [11] = measured here: relative caspase fold change +Dox/-Dox
# [12] = measured here: total cells with miR-34 induction, stronger effect = lower value
# [13] = measured here: total cells without miR-34 induction
# [14] = MELAS cybrid survival, CellTiter-Glo 48 h, stronger effect = higher value
# [15] = Rieske KO mouse fibroblast survival, CellTiter-Glo 72 h
# [16] = at 0.000305 µM, OCI-C5x cells, with rucaparib 10 µM, 100% = cells with rucaparib alone
# [17] = at 0.000305 µM, OCI-C5x cells, without rucaparib
# [18] = at 0.000305 µM, OCI-P5x cells, with rucaparib 20 µM, 100% = cells with rucaparib alone
# [19] = at 0.000305 µM, OCI-P5x cells, without rucaparib
# [20] = at 0.00122 µM, OCI-C5x cells, with rucaparib 10 µM, 100% = cells with rucaparib alone
# [21] = at 0.00122 µM, OCI-C5x cells, without rucaparib
# [22] = at 0.00122 µM, OCI-P5x cells, with rucaparib 20 µM, 100% = cells with rucaparib alone
# [23] = at 0.00122 µM, OCI-P5x cells, without rucaparib
# [24] = at 0.00488 µM, OCI-C5x cells, with rucaparib 10 µM, 100% = cells with rucaparib alone
# [25] = at 0.00488 µM, OCI-C5x cells, without rucaparib
# [26] = at 0.00488 µM, OCI-P5x cells, with rucaparib 20 µM, 100% = cells with rucaparib alone
# [27] = at 0.00488 µM, OCI-P5x cells, without rucaparib
# [28] = at 0.0195 µM, OCI-C5x cells, with rucaparib 10 µM, 100% = cells with rucaparib alone
# [29] = at 0.0195 µM, OCI-C5x cells, without rucaparib
# [30] = at 0.0195 µM, OCI-P5x cells, with rucaparib 20 µM, 100% = cells with rucaparib alone
# [31] = at 0.0195 µM, OCI-P5x cells, without rucaparib
# [32] = at 0.0781 µM, OCI-C5x cells, with rucaparib 10 µM, 100% = cells with rucaparib alone
# [33] = at 0.0781 µM, OCI-C5x cells, without rucaparib
# [34] = at 0.0781 µM, OCI-P5x cells, with rucaparib 20 µM, 100% = cells with rucaparib alone
# [35] = at 0.0781 µM, OCI-P5x cells, without rucaparib
# [36] = at 0.313 µM, OCI-C5x cells, with rucaparib 10 µM, 100% = cells with rucaparib alone
# [37] = at 0.313 µM, OCI-C5x cells, without rucaparib
# [38] = at 0.313 µM, OCI-P5x cells, with rucaparib 20 µM, 100% = cells with rucaparib alone
# [39] = at 0.313 µM, OCI-P5x cells, without rucaparib
# [40] = at 1.25 µM, OCI-C5x cells, with rucaparib 10 µM, 100% = cells with rucaparib alone
# [41] = at 1.25 µM, OCI-C5x cells, without rucaparib
# [42] = at 1.25 µM, OCI-P5x cells, with rucaparib 20 µM, 100% = cells with rucaparib alone
# [43] = at 1.25 µM, OCI-P5x cells, without rucaparib
# [44] = at 5 µM, OCI-C5x cells, with rucaparib 10 µM, 100% = cells with rucaparib alone
# [45] = at 5 µM, OCI-C5x cells, without rucaparib
# [46] = at 5 µM, OCI-P5x cells, with rucaparib 20 µM, 100% = cells with rucaparib alone
# [47] = at 5 µM, OCI-P5x cells, without rucaparib
structure (smiles),measurement,setting,value
CCC(CC)CC1(C(=O)Nc2ccccc2SC(=O)C(C)C)CCCCC1,outcome,[1],inactive
same,outcome,[2],inactive
same,outcome,[3],inactive
same,outcome,[4],inactive
same,fold change,[5]; [10],0.89 (inactive)
same,fold change,[5]; [11],0.858
same,cell count,[5]; [12],9550
same,cell count,[5]; [13],10700
same,SSMD,[6],1.84
same,cell count,[6],6890
same,plate-normalised HSF1 focus index,[6],1.09 (inactive)
same,z-score,[7]; [14],-0.325 (inactive)
same,z-score,[7]; [15],1.25
same,viability,[8]; [16],115% (inactive)
same,viability,[8]; [17],112% (inactive)
same,viability,[8]; [18],92.5% (active)
same,viability,[8]; [19],91.2% (active)
same,viability,[8]; [20],109% (inactive)
same,viability,[8]; [21],105% (inactive)
same,viability,[8]; [22],97.3% (active)
same,viability,[8]; [23],96% (active)
same,viability,[8]; [24],111% (inactive)
same,viability,[8]; [25],114% (inactive)
same,viability,[8]; [26],101% (inactive)
same,viability,[8]; [27],99.6% (active)
same,viability,[8]; [28],127% (inactive)
same,viability,[8]; [29],110% (inactive)
same,viability,[8]; [30],104% (inactive)
same,viability,[8]; [31],108% (inactive)
same,viability,[8]; [32],110% (inactive)
same,viability,[8]; [33],115% (inactive)
same,viability,[8]; [34],104% (inactive)
same,viability,[8]; [35],103% (inactive)
same,viability,[8]; [36],99.9% (active)
same,viability,[8]; [37],121% (inactive)
same,viability,[8]; [38],107% (inactive)
same,viability,[8]; [39],103% (inactive)
same,viability,[8]; [40],113% (inactive)
same,viability,[8]; [41],126% (inactive)
same,viability,[8]; [42],107% (inactive)
same,viability,[8]; [43],102% (inactive)
same,viability,[8]; [44],110% (inactive)
same,viability,[8]; [45],120% (inactive)
same,viability,[8]; [46],103% (inactive)
same,viability,[8]; [47],108% (inactive)
CCCCCCCCCCCCCCCCOCCCOP(=O)(O)COC(CO)Cn1ccc(N)nc1=O (centres undefined),outcome,[1],inactive
same,outcome,[2],inactive
same,outcome,[3],inactive
same,outcome,[4],inactive
CCCNC(=O)c1cn2ncnc(Nc3cc(C(=O)NC4CC4)ccc3C)c2c1C,outcome,[1],inactive
same,outcome,[2],inactive
same,outcome,[3],inactive
same,outcome,[4],inactive
CCc1ccc2nc(Nc3cc(Cc4ccccc4)nc(NC4CCC(O)CC4)n3)sc2c1 (centres undefined),AC50,[1],26.3 µM (active)
same,AC50,[2],18.6 µM (active)
same,AC50,[3],20.9 µM (active)
same,outcome,[4],inactive
CC(C)C[C@@H]1NC(=O)[C@@H](C(C)C)NC(=O)[C@@H]2CCCN2C(=O)[C@@H](CC(=O)O)NC(=O)[C@@H](Cc2c[nH]c3ccccc23)NC1=O,outcome,[1],inactive
same,outcome,[2],inactive
same,outcome,[3],inactive
same,outcome,[4],inactive
CNCCCOc1cc(F)c(-c2c(Cl)nc3ncnn3c2N[C@@H](C)C(F)(F)F)c(F)c1,AC50,[1],0.0833 µM (active)
same,AC50,[2],0.118 µM (active)
same,AC50,[3],0.105 µM (active)
same,IC50,[4],0.235 µM (active)
FC(F)(F)c1ccc(CNc2ccc(Cc3c[nH]c4ncccc34)cn2)cc1,AC50,[1],16.6 µM (active)
same,AC50,[2],20.9 µM (active)
same,AC50,[3],18.6 µM (active)
same,outcome,[4],inactive
CNc1nc(C)nc(N[C@H]2CCC[C@@H](C(=O)NCc3ccc(C#N)cc3C(F)(F)F)C2)n1,outcome,[1],inactive
same,outcome,[2],inactive
same,outcome,[3],inactive
same,outcome,[4],inactive
O=C(Cc1ccccc1)Nc1nnc(CCSCCc2nnc(NC(=O)Cc3ccccc3)s2)s1,outcome,[1],inactive
same,AC50,[2],11.8 µM (active)
same,AC50,[3],14.8 µM (active)
same,outcome,[4],inactive
O=C(Nc1cccc(Cl)c1)Nc1ncc(CCNc2ncnc3ccsc23)s1,liver cell % of control,[9],68.4% and 82.5% and 102%
same,parasite % of control,[9],0.394% (inactive) and 0.318% (inactive) and 0.473% (active)
same,AC50,[1],0.0166 µM (active)
same,AC50,[2],0.525 µM (active)
same,AC50,[3],16.6 µM (active)
same,IC50,[4],11.8 µM (active)
same,fold change,[5]; [10],1.06 (inactive)
same,fold change,[5]; [11],1.09
same,cell count,[5]; [12],2320
same,cell count,[5]; [13],2200
same,SSMD,[6],1.43
same,cell count,[6],7300
same,plate-normalised HSF1 focus index,[6],1.08 (inactive)
same,z-score,[7]; [14],-0.144 (inactive)
same,z-score,[7]; [15],-1.82
same,viability,[8]; [16],108% (inactive)
same,viability,[8]; [17],107% (inactive)
same,viability,[8]; [18],122% (inactive)
same,viability,[8]; [19],122% (inactive)
same,viability,[8]; [20],98.1% (active)
same,viability,[8]; [21],97.4% (active)
same,viability,[8]; [22],115% (inactive)
same,viability,[8]; [23],94.7% (active)
same,viability,[8]; [24],95.1% (active)
same,viability,[8]; [25],96.5% (active)
same,viability,[8]; [26],112% (inactive)
same,viability,[8]; [27],91.7% (active)
same,viability,[8]; [28],112% (inactive)
same,viability,[8]; [29],109% (inactive)
same,viability,[8]; [30],99.4% (active)
same,viability,[8]; [31],85.1% (active)
same,viability,[8]; [32],91.8% (active)
same,viability,[8]; [33],109% (inactive)
same,viability,[8]; [34],99.1% (active)
same,viability,[8]; [35],85.1% (active)
same,viability,[8]; [36],91.9% (active)
same,viability,[8]; [37],103% (inactive)
same,viability,[8]; [38],96.5% (active)
same,viability,[8]; [39],81.4% (active)
same,viability,[8]; [40],94.3% (active)
same,viability,[8]; [41],108% (inactive)
same,viability,[8]; [42],97.9% (active)
same,viability,[8]; [43],88.4% (active)
same,viability,[8]; [44],170% (inactive)
same,viability,[8]; [45],150% (inactive)
same,viability,[8]; [46],51.5% (active)
same,viability,[8]; [47],61.4% (active)
